HCV inh = blocks hepatitis C virus | Huh7.5.1 HCVcc-Cre infection, luciferase reporter, 44 h | 340,000 tested, 3.4% active | Potency, µM (highest dose often 41.8 µM), for inactives: at the highest dose activity change, negative = inhibition, actives largely listed as inhibitors
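Reporter virus HCVcc-Cre (~0.5 moi) infects cells exposed to compound; seeding density 1,000 cells/well with 4 h settling beforehand. Luminescence, 15 sec read, taken 44 h post-infection following a 15 min RT substrate incubation.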
AMA1-RON2 inh = inhibitors of Plasmodium falciparum AMA1-RON2 interaction. 360,000 tested, 0.2% active. AlphaScreen AMA1-biotinylated RON2 peptide binding. Potency, µM (top dose mostly 58.2 µM), for the others: at the top dose activity change, negative = inhibition, most hits filed as inhibitors;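 also: 0% = vehicle wells and -100% = peptide control; nearly all actives have a fitted effect of over 45% in size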
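AMA1 (3D7) with his tag at 25 nM final met compounds first, then biotinylated RON2 peptide at 25 nM; detection used donor plus acceptor beads, 10 µg/mL apiece, read by AlphaScreen after 30 min at room temperature.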
Pf growth 48h = P. falciparum growth inhibition at 48 hours (one generation); Potency, µM (top dose mostly 28.7 µM), for the others: at the top dose activity change, negative = inhibition, actives largely listed as inhibitors; P. falciparum luciferase growth in erythrocytes, 48 h; AID 504832; 310,000 tested, 5.9% active
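A one-generation exposure of luciferase-tagged malaria parasites in RPMI 1640/Albumax erythrocyte culture, 37 C and 5% CO2. Inhibition is inferred from decreased luminescence after adding detection reagent.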
Pf growth 96h = P. falciparum growth inhibition at 96 hours. P. falciparum luciferase reporter growth, 96 h. Potency, µM (titrated, usually from 28.7 µM), for the others: at the highest dose activity change, negative = inhibition, actives largely listed as inhibitors. AID 504834. 320,000 tested, 6.9% active
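Erythrocytes infected with luciferase-expressing P. falciparum were dispensed at 2% hematocrit and 0.05% parasitemia (final), then incubated with compounds 96 hours at 37 C in 5% CO2. Luminescence after detection reagent addition reported growth.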
Active calls of the source: *; ? = inconclusive; . = not tested or not shown; ! = repeats disagree; [ ] = remark or other dose. Sampled rows, rich in hits. Any-hit rate of the full collection: about 11%. Calls follow the shape of the dose curve; as a rule, active = well fitted curve in the direction sought with a large enough effect; inconclusive = small, poorly fitted or top-dose-only effect, or another doubt; inactive = no such curve, though single readings can be large; an effect the other way counts as inactive or inconclusive. Unless noted, % is scaled to controls: 0 for no effect and ±100 for the full control effect; potency is read from the fitted curve at half-maximal effect.

SMILES	HCV inh	AMA1-RON2 inh	Pf growth 48h	Pf growth 96h
CCc1nnc(NC(=O)CCC(=O)NC2CCCCCCC2)s1	-1%	4%	-7%	16%
COc1cc(C#Cc2c(-c3cncn3C)n(C)c3ccc(-c4ccc(OC)nc4)cc23)cc(OC)c1	-33%	2%	?	0.093µM*
O=C1N(c2ccccc2)C[C@@H]2C[C@@H](c3cc4ccccc4o3)N3CCC[C@@]123	?	5%	-15%	13µM*
Cc1ccc(S(=O)(=O)N2CCN(c3nc(C)nc4sc5c(c34)CCC(C)C5)CC2)cc1 (centres undefined)	.	.	?	7.4µM*
COc1ccc(-c2csc3ncnc(N4CCN(c5cccc(Cl)c5)CC4)c23)cc1	?	-21%	?	7.4µM*
C=Cc1ncc(OC)c2c1[nH]c1ccccc12	?	-5%	-20%	34%
C/C(=N\NC(=O)NC1CCCCC1)c1ccc(Cl)s1	3.2µM*	0%	?	?
COc1ccc(C(=O)NCCCc2nc3ccccc3n2Cc2ccccc2C)cc1OC	?	-10%	?	9.3µM*
Cc1ccc(S(=O)(=O)N2CCOCC2)cc1C(=O)OCC(=O)NC1CC1	0%	12%	-29%	-6%
CC1(C(=O)NS(=O)(=O)c2ccc(Cl)s2)CCN1C(=O)C1CCCCC1 (centres undefined)	.	5%	.	.
Cc1ccc(CNC(=O)CCC2CCCN(Cc3c(C)nn(C(C)C)c3C)C2)o1 (centres undefined)	6%	-2%	-3%	8.3µM*
CC(=O)N1c2ccc(S(=O)(=O)N(C)CC(=O)NCc3ccc(C)cc3)cc2CC1C (centres undefined)	2%	2%	2%	?
CCOc1ccc2nc(C)cc(Nc3ccc4c(c3)OCCO4)c2c1	-29%	1%	?	2.6µM*
CCS(=O)(=O)N1CCN(S(=O)(=O)c2ccccc2[N+](=O)[O-])CC1	4%	5%	7%	17%
O=C(COC(=O)C12CC3CC(CC(C3)C1)C2)NNC(=O)c1ccccc1	16%	27%	.	.
COc1ccc(C23CC4CC(CC(C(=O)O)(C4)C2)C3)c(F)c1	16%	-9%	18%	-7%
COc1cccc(CNC(=O)C(c2ccc(Cl)cc2)C(C)C)c1 (centres undefined)	14%	2%	9.3µM*	6.6µM*
Cc1ccc(NC(=O)[C@@H](NC(=O)c2cccc(S(=O)(=O)N3CCOCC3)c2)C(C)C)cc1C	10µM*	2%	?	?
CNC(=S)N1N=C(c2ccc(C)cc2)CC1c1ccc(Cl)cc1 (centres undefined)	?	-8%	.	8.3µM*
Cc1ccc2nc(NC(=O)C3CCN(S(=O)(=O)c4cccc5nsnc45)CC3)sc2c1	?	-7%	?	-3%
O=C(Nc1ccc([N+](=O)[O-])cc1)c1ccc(S(=O)(=O)N2CCCC2)cc1	-8%	0%	?	12µM*
CCC(C(=O)NC(C)(C)C)n1c(-c2ccc3c(c2)OCO3)nc2ccccc21 (centres undefined)	.	-6%	.	.
C(=N\N(Cc1ccccc1)c1ccccc1)/c1cccnc1	-9%	-12%	13µM*	10%
O=C(c1ccco1)N(Cc1ccco1)c1ccc(O)cc1	-2%	-4%	?	9.3µM*
CCOC(=O)c1sc2nc(CC(=O)OC)nc(NCc3ccc(Cl)cc3)c2c1C	5.6µM*	1%	.	?
SMILES	HCV inh	AMA1-RON2 inh	Pf growth 48h	Pf growth 96h
CCCCC(c1nnnn1CC1CCCO1)N1CCN(Cc2ccccc2)CC1 (centres undefined)	-18%	-16%	?	?
Cc1ccc(NC(=O)C2CCCN2C(=O)c2cccs2)c(C)c1 (centres undefined)	7%	0%	17%	24%
CC(=O)N(c1c(C)n(C)n(-c2ccccc2)c1=O)C1(C(=O)NC2CCCCC2)CCCCC1	16%	4%	-8%	?
Cc1nc(CN2CCN(C(=O)c3ccc(C(C)(C)C)cc3)CC2)cs1	?	0%	.	12µM*
COCC1CCN(C(=O)c2ccc3oc(CCc4ccccc4)nc3c2)C1 (centres undefined)	.	-2%	.	.
CCCC(C(=O)Nc1cccc(S(=O)(=O)N2CCCC2)c1)c1ccccc1 (centres undefined)	?	-4%	?	10µM*
CCCCC(c1nnnn1CC1CCCO1)N1CCN(c2cccc(C)c2C)CC1 (centres undefined)	8%	-3%	13µM*	.
CC(=O)Nc1c(C(=O)c2ccc(F)cc2)oc2ccccc12	4%	8%	14%	-9%
c1ccc(CN(CC2=NCCN2)c2ccccc2)cc1	1%[8.37 µM]	1%	-25%	12µM*!
Cc1cnc(CN(C)C(=O)c2ccc3oc(Cc4ccccc4)nc3c2)[nH]1	0%	-11%	-19%	4.7µM*
CCCCC1=CC2=CC(=O)C(C)(OC(=O)CC)C(=O)C2=CN1CCOC (centres undefined)	3%	0%	?	21%
COc1ccc(-n2nc(C(=O)NCC(=O)Nc3cc(OC)c(OC)c(OC)c3)c3ccccc3c2=O)cc1	-18%	9%	9.3µM*	6%
CCCCn1c(SCC(N)=O)nnc1-c1ccco1	8%	13%	?	0%
CCCn1c(/C=N/Nc2nc3ccccc3[nH]2)nc2ccccc21	?	31%	1.9µM*	4.1µM*
COc1cccc(Oc2ccc(C(F)(F)F)cc2NC(=O)C2=COCCO2)c1	-27%	10%	?	7.4µM*
O=C1CCC(C(=O)Nc2ccccc2N2CCOCC2)=NN1	-1%	2%	-14%	8%
CC1CC(C)(C)NC(=S)N1CCC(=O)NCCc1ccc(Cl)cc1 (centres undefined)	25%	5%	-11%	?
COC(=O)CC1C(=O)NCCN1C(=O)CSc1nnc(Nc2ccc(OC)cc2)s1 (centres undefined)	5%	-4%	?	.
COc1ccc(C(C)=O)cc1COc1ccc(-n2cnnn2)cc1	10µM*	-7%	-13%	.
CCC1NC(=O)c2cccnc2-n2c1nc1cc(F)ccc1c2=O (centres undefined)	.	-8%	.	.
CCOC(=O)c1c(C)[nH]c(C=C2C(=O)CCCC2=O)c1O	-5%	17%	2%	?
CCOc1ccc(NC(=O)CCn2c(=O)[nH]c3ccsc3c2=O)cc1	18%	-7%	.	7.4µM*
O=C(c1ccc(CN2CCOCC2)cc1)N1CCC(Cc2ccccc2)CC1	?	-6%	-22%	2.9µM*
Cc1nc2c(OCc3ccc(C(F)(F)F)cc3)cccn2c1N(C)Cc1cccs1	.	-2%	.	.
COC(=O)c1cc(=O)nc(NNC(C)=O)s1	.	-25%	.	.
C[C@H](NC(=O)c1nc[nH]c1C(=O)NC(c1ccccc1)c1ccccc1)C(=O)OCc1ccccc1	6%	128%	10µM*	?
CCc1nc2c(OCc3ccc(F)cc3)cccn2c1N(C)C(=O)c1ccc(C)cc1	.	0%	.	.
Cc1cc(C(=O)Cn2c(CO)nc3ccccc32)c(C)n1C	15%	-13%	?	-6%
O=C(CCC(=O)N1CCOc2ccccc21)NCCc1ccccc1	12%	-8%	33%	15µM*
